The source made the active and inactive calls. The calls were made as follows: active = hit-call score of the fitted dose curve at least 0.9, where 1 is the maximum; inactive = score below 0.9.

This note sets out measurements from PubChem BioAssay (EPA / NIEHS).

The assay can be described thus: CCTE_Shafer_MEA_acute_network_burst_percentage: CCTE's Neural Acute Assay for Percentage of Network Bursts, Shafer Lab (AID 2284022).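 Also: curves fitted for loss so actives lower network burst percentage.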 As for the experimental part: CCTE_Shafer_MEA_acute assay is conducted using Axion Biosystems 48 well microelectrode array (MEA) plates and Maestro recording system. Each well of the MEA plate contains a grid of 16 microelectrodes embedded in the culture surface. Electrically active cells, such as neurons, can be cultured over the electrodes, and electrical activity in these cells can be recorded extracellularly. The spontaneous firing of neurons is captured from each electrode on a microsecond timescale providing both temporally and spatially precise data. […] The CCTE_Shafer_MEA_acute assay uses primary cultures of rat cortical neurons. As these cultures mature over time, neural networks develop functional activity and form cohesive networks in which electrical activity can be highly coordinated. Baseline 40-minute recordings are made on days post-plating 13 or 15, followed by a secondary 40-minute recording after chemical exposure.CCTE_Shafer_MEA_acute_network_burst_percentage is a component of the CCTE_Shafer_MEA_acute assay. It measures the percent of spikes (action potential firings) in network bursts (temporally-clustered groups of spikes across multiple electrodes) as the number of spikes occuring in network bursts divided by the total number of spikes during a recording in a microelectrode array (MEA) using Axion Biosystems Maestro 768 channel amplifier with the AxIS adaptive spike detector. The recordings before and after chemical treatment are used to calculate a percent change in the network burst percentage in each well.Data from the assay component CCTE_Shafer_MEA_acute_network_burst_percentage was analyzed into 1 assay endpoint. This assay endpoint, CCTE_Shafer_MEA_acute_network_burst_percentage, was analyzed in the negative analysis fitting direction relative to DMSO as the negative control and baseline of activity. Using a type of functional reporter, gain or loss-of-signal activity can be used to understand electrical activity.
Spontaneous activity in the cortical cultures was recorded using an Axion Biosystems Maestro 768 channel amplifier and Axion Integrated Studios (AxIS) v1.8 (or later) software. The amplifier recorded from all channels simultaneously (gain = 1200 x; sampling rate = 12.5 kHz/channel): raw signals were filtered with a Butterworth band-pass filter (300-5000 Hz), which filters out slower local field potentials leaving only fast potentials, i.e., "spikes", arising from extracellular currents associated with action potentials (Pine 2006; Wheeler and Nam 2011). On-line spike detection of filtered signals was conducted with the AxIS adaptive spike detector, using a threshold of 8x the root mean squared (rms) noise on each channel. Any electrodes with rms noise levels greater than 5 uV were grounded (e.g., no data were recorded). Once grounded, an electrode was grounded for the duration of the experiment. All recordings were conducted at 37 C. Wells were deemed usable if on the day of the exposure >/= 10 electrodes were active (defined as >/= 5 spikes/min). On DIV 13 or 15, a minimum of three wells from one cortical culture preparation were treated with each compound (0.03-40 uM). Prior to recording baseline activity, each mwMEA plate was placed in the Maestro at 37 C and allowed to sit for 20 min while firing rates stabilized. Baseline activity (40 min) was recorded before the addition of each compound. An additional 40 min of spontaneous activity was recorded in the presence of each compound. Changes in network parameters relative to baseline were assessed following compound treatment.
In the case of `Cc1ccc(-c2cc(C(F)(F)F)nn2-c2ccc(S(N)(=O)=O)cc2)cc1`, the compound was classed as inactive. The same measure, in the same setting: for `COC(=O)[C@H]1[C@H]2C[C@@H]3c4[nH]c5cc(OC)ccc5c4CCN3C[C@H]2C[C@@H](OC(=O)c2cc(OC)c(OC)c(OC)c2)[C@@H]1OC` the value was “inactive”; for `CC1=C(C)S(=O)(=O)CCS1(=O)=O`, “inactive”.

As for `CCc1cc(C2=C(C(=O)O)N(c3ccccc3C(F)(F)F)S(=O)(=O)c3ccccc32)cc2c1OCO2`, the call was inactive. Turning to `Cc1cc(Cc2ccc(N)c(C)c2)ccc1N`, the AC50 (usually the concentration at which the activity in the assay is half-maximal) is 29.6 µM (active). Regarding `NC(=Nc1ccccc1)Nc1ccccc1`, the outcome was inactive. As for `CN(C)C(=O)NC1(c2ccccc2)CCN(CC[C@@]2(c3ccc(F)c(F)c3)CN(C(=O)c3ccccc3)CCO2)CC1`, the half-maximal activity concentration (AC50) is 5 µM (active).

As for `CC(C)COC(=O)CCCCC(=O)OCC(C)C`, the compound was called inactive. Still for that read-out and setting: for `Cc1cc(SC2=C(O)C[C@@](CCc3ccc(N)cc3)(C(C)C)OC2=O)c(C(C)(C)C)cc1CO` the value was “inactive”; for `Cc1c(C)c2c(c(C)c1O)CCC(C)(COc1ccc(CC3SC(=O)NC3=O)cc1)O2` (stereo not drawn), “inactive”. On the same count and under the same terms, for `O=C(O)CN(CC(=O)O)CC(=O)O` the value was “inactive”. On to `CC(C)NCC(O)c1ccc(O)c(O)c1` (stereo not drawn), for which the result was inactive.

As for `CCCCC(CC)COP(=O)(OCC(CC)CCCC)OCC(CC)CCCC` (stereo not drawn), the result was inactive.

`O=C1OC(c2ccc(O)cc2)(c2ccc(O)cc2)c2ccccc21`: the AC50 was 31 µM (active).

On to `C/C=C/c1ccc(OC)cc1`, for which the outcome was inactive. Consider `COc1ccc(OC(F)(F)F)cc1CN[C@H]1CCCN[C@H]1c1ccccc1`, for which the AC50 is 3.09 µM (active). With `CSc1ccc(Oc2ccc(S(N)(=O)=O)cc2CN(C)C)cc1C`, the call was inactive. Consider `CN(C)C(=O)NC1(c2ccccc2)CCN(CCC[C@]2(c3ccc(Cl)c(Cl)c3)CCCN(C(=O)c3ccccc3)C2)CC1`, for which the AC50 was 7.5 µM (active). For `OCC(CO)n1cnc(-c2ccc(F)cc2)c1-c1ccnc(Oc2ccccc2)n1`, the call was inactive. The same measure, in the same setting: for `CC(N)=O` the value was “inactive”; for `CCCC(=O)O`, “inactive”; for `Cc1ccc(C(C)(C)C)c(O)c1`, “inactive”. With `O=C(N[C@@H](c1ccccc1)[C@@H]1CCCCN1)c1cccc(C(F)(F)F)c1Cl`, the AC50 was 9.12 µM (active). In the case of `Nc1nc(=S)c2[nH]cnc2[nH]1`, the compound was classed as inactive. Still for that read-out and setting: for `CCN(CC)CCOc1ccc(C(=C(Cl)c2ccccc2)c2ccccc2)cc1` the value was “inactive”; for `CN(C)CCCN1c2ccccc2Sc2ccc(Cl)cc21`, “inactive”; for `c1ccc2occc2c1`, “inactive”. Turning to `Oc1ccc(O)cc1`, the call was inactive.
